Values joined by “and” are separate entries in the source; they are usually repeats but may differ in a detail not shown here. Equal values may be shown once. Active and inactive are the calls of the source. How the calls were made is not given here.
Key:
[1] = Immunotoxin (HA22) sensitization/mitigation study. Vehicle arm (PBS) (AID 1159510)
[2] = Immunotoxin (SS1P) sensitization/mitigation study. Vehicle arm (DMEM) (AID 1159513)
Potency means the concentration at half of the fitted maximal effect.

Row | Compound | Potency [1] | Potency [2]
1 | CC(C)(C)c1cc(C(=O)O)c(NC(=O)Nc2ccc3[nH]ncc3c2)s1 | inactive | inactive
2 | Nc1ccccc1NC(=O)c1ccc(CNC(=O)OCc2cccnc2)cc1 | 0.526 µM (active) | 5.9 µM (active)
3 | C=CCc1cccc(/C=N/NC(=O)CN2CCN(Cc3ccccc3)CC2)c1O | 4.69 µM (active) | 13.2 µM (active)
4 | Cc1cn(-c2cc(NC(=O)c3ccc(C)c(Nc4nccc(-c5cccnc5)n4)c3)cc(C(F)(F)F)c2)cn1 | 14.8 µM (active) | 26.4 µM (active)
5 | CCCCc1ccc(NS(=O)(=O)c2ccc(C)c(C(=O)N3CCN(c4cccc(C)c4C)CC3)c2)cc1 | 20.9 µM (active) | 23.5 µM (active)
6 | CCC(=O)N1CCN(c2ccc(-n3c(=O)ccc4cnc5ccc(-c6cnc7ccccc7c6)cc5c43)cc2C(F)(F)F)CC1 | 4.18 µM (active) | 0.0209 µM (active)
7 | OC[C@H]1O[C@@H](n2cnc3c2NC=NC[C@@H]3O)C[C@H]1O | inactive | inactive
8 | CO[C@H]1C=CC=C(C)C(=O)NC2=CC(=O)C(NCCN(C)C)=C(C[C@@H](C)C[C@H](OC)[C@@H](O)[C@@H](C)C=C(C)[C@@H]1OC(N)=O)C2=O | 0.0059 µM (active) | 3.32 µM (active)
9 | Cc1cc(Nc2cc(N3CCN(C)CC3)nc(Sc3ccc(NC(=O)C4CC4)cc3)n2)n[nH]1 | 7.43 µM (active) | 18.7 µM (active)
10 | CCCCCN(CCC12CC3CC(CC(C3)C1)C2)C(=O)NCCCc1ccncc1 | 11.8 µM (active) | 23.5 µM (active)
11 | C[C@@H]1C[C@H]2[C@@H]3CCC4=CC(=O)C=C[C@]4(C)C3(F)[C@@H](O)C[C@]2(C)[C@@]1(O)C(=O)CO (some centres undefined) | 0.059 µM (active) | inactive
12 | COc1nc(-c2ccc3c(c2)OCO3)n(-c2ccc(NC(=O)CSc3ccccc3)cc2)n1 | 20.9 µM (active) | inactive
13 | C[C@]1(CO)CN(c2cc(C(=O)Nc3ccc4c(c3)-c3c(c(C(N)=O)nn3-c3ccc(F)cc3)CC4)c(Cl)cn2)C[C@@]1(C)CO | 3.32 µM (active) | 16.6 µM (active)
14 | O=C(O)[C@@H](c1ccc(OCc2ccc3ccccc3n2)cc1)C1CCCC1 | inactive | inactive
15 | CN(C)CCN(C)C(=O)c1ccc(NC(=O)Nc2ccc(-c3nc(N4CCOCC4)c4ccn(CC(F)(F)F)c4n3)cc2)cc1 | 1.48 µM (active) | 0.0264 µM (active)
16 | O=C(NC1CCNCC1)c1[nH]ncc1NC(=O)c1c(Cl)cccc1Cl | 37.2 nM (active) and 105 nM (active) | 29.6 nM (active) and 83.3 nM (active)
17 | CCCCCCCCCCCCCC(=O)N[C@H](CO)[C@H](O)c1ccc([N+](=O)[O-])cc1 | 16.6 µM (active) | 23.5 µM (active)
18 | CC(C)C[C@@H](C(=O)N[C@H](C(=O)OC1CCCC1)c1ccccc1)[C@H](O)C(=O)NO | 23.5 µM (active) | 16.6 µM (active)
19 | CC[C@@H](C)[C@H](NC(=O)[C@H](CC1CCCCC1)NC(=O)c1ccno1)C(=O)N1CCC2(CCc3ccccc32)CC1 | inactive | 16.6 µM (active)
20 | Cc1cc([C@@H](C)Nc2ccccc2C(=O)O)c2nc(N3CCOCC3)cc(=O)n2c1 | 14.8 µM (active) | 20.9 µM (active)
21 | CC(C)[C@H](CO)Nc1nc(Nc2ccc(C(=O)O)c(Cl)c2)c2ncn(C(C)C)c2n1 | inactive | inactive
22 | CCN1CCN(Cc2ccc(-c3cc4c(N[C@H](C)c5ccccc5)ncnc4[nH]3)cc2)CC1 | 16.6 µM (active) | 23.5 µM (active)
23 | C=C1C(=CC=C2CCC[C@]3(C)[C@@H]([C@H](C)C=C[C@H](C)C(C)C)CC[C@@H]23)C[C@@H](O)C[C@@H]1O | 20.9 µM (active) | inactive
24 | O=C1C(CCC(O)c2ccc(F)cc2)C(c2ccc(O)cc2)N1c1ccc(F)cc1 (centres undefined) | inactive | inactive
25 | O=C(O)c1ccc(-c2cc3cccnc3c(-c3ccc4nonc4c3)n2)cc1 | inactive | inactive
26 | CCc1cc(Nc2nccc(-c3c(-c4ccc(OC)c(C(=O)Nc5c(F)cccc5F)c4)nc4ccccn34)n2)c(OC)cc1N1CCC(N2CCN(S(C)(=O)=O)CC2)CC1 | 3.72 µM (active) | inactive

Row | Compound | Potency [1] | Potency [2]
27 | COC(=O)Nc1ccc(-c2nc(N3CCOCC3)c3cnn(C4CCN(C(=O)OC)CC4)c3n2)cc1 | 16.6 µM (active) | 0.187 µM (active)
28 | CO[C@@H]1[C@H](N(C)C(=O)c2ccccc2)C[C@H]2O[C@]1(C)n1c3ccccc3c3c4c(c5c6ccccc6n2c5c31)C(=O)NC4 | 0.469 µM (active) | 1.05 µM (active)
29 | CCOC(=O)C1=C[C@@]2(CC)CCCN3CCc4c(n1c1ccccc41)[C@H]32 | inactive | inactive
30 | COc1cc2c(cc1O)CC[C@@H]1[C@@H]2CC[C@]2(C)[C@@H](O)CC[C@@H]12 | 0.418 µM (active) | 0.833 µM (active)
31 | O=c1cc(CN2CCOCC2)occ1OCCCCCSc1ccnc2cc(C(F)(F)F)ccc12 | 20.9 µM (active) | 5.9 µM (active)
32 | COc1ccc2c3n(c(=NC(=O)c4cccnc4)nc2c1OC)CCN3 | 11.8 µM (active) | 3.72 µM (active)
33 | CC1=C(CO)C(=O)O[C@@H]([C@@H](C)[C@H]2CC[C@H]3[C@@H]4C[C@H]5O[C@]56[C@@H](O)C=CC(=O)[C@]6(C)[C@@H]4CC[C@]23C)C1 | 0.0743 µM (active) | 3.72 µM (active)
34 | Cc1[nH]nc2ccc(-c3cncc(OC[C@@H](N)Cc4ccccc4)c3)cc12 | 1.18 µM (active) | 1.32 µM (active)
35 | CCC1(O)CC2CN(CCc3c([nH]c4ccccc34)[C@@](C(=O)OC)(c3cc4c(cc3OC)N(C=O)[C@H]3[C@](O)(C(=O)OC)[C@H](OC(C)=O)[C@]5(CC)C=CCN6CC[C@]43[C@@H]65)C2)C1 (some centres undefined) | 0.0017 µM (active) | 0.0033 µM (active)
36 | CC(C)C[C@H](NC(=O)CNC(=O)c1cc(Cl)ccc1Cl)B(O)O | 0.0187 µM (active) | 0.118 µM (active)
37 | CCOc1cc2ncc(C#N)c(Nc3ccc(F)c(Cl)c3)c2cc1NC(=O)C=CCN(C)C | 4.69 µM (active) | 14.8 µM (active)
38 | O=C(C=Cc1cccc(S(=O)(=O)Nc2ccccc2)c1)NO | 0.264 µM (active) | 0.833 µM (active)
39 | O=C(Nc1cc(C(F)(F)F)cc(C(F)(F)F)c1)c1cc(Cl)ccc1O | 0.166 µM (active) | 0.0662 µM (active)
40 | CN1C(=O)C(Cc2c[nH]c3ccccc23)NC1=S (centres undefined) | inactive | inactive
41 | CC(NCc1ccc2c(c1)nc(NC(=O)c1ccc(-c3cn[nH]c3)s1)n2CC(C)(C)O)C(C)(C)C (centres undefined) | 0.0469 µM (active) | 0.0418 µM (active)
42 | N#Cc1ccc(NC(=O)Nc2ccccc2Br)c2n[nH]nc12 | 26.4 µM (active) | inactive
43 | COC(=O)C1=C(C)NC(C)=C(C(=O)OCCCN2CCC(c3ccccc3)(c3ccccc3)CC2)[C@H]1c1cccc([N+](=O)[O-])c1 | 16.6 µM (active) | 26.4 µM (active)
44 | O=C(O)c1ccc2cc(-c3ccc(O)c(C45CC6CC(CC(C6)C4)C5)c3)ccc2c1 | 0.0935 µM (active) | 18.7 µM (active)
45 | COC(=O)[C@]12CCC(C)(C)C[C@@H]1[C@@H]1C(=O)C=C3[C@@]4(C)C=C(C#N)C(=O)C(C)(C)[C@@H]4CC[C@@]3(C)[C@]1(C)CC2 | 0.526 µM (active) | 0.833 µM (active)
46 | CC(C)c1ccc2c(c1)c(SC(C)(C)C)c(CC(C)(C)C(=O)O)n2Cc1ccc(Cl)cc1 | 13.2 µM (active) | 11.8 µM (active)
47 | Cc1nc(N)sc1-c1ccnc(Nc2ccc(N3CCOCC3)cc2)n1 | 5.9 µM (active) | 18.7 µM (active)
48 | Cc1ccc(C(=O)Nc2cccc(C(F)(F)F)c2)cc1-c1ccc2nc(NCCN3CCOCC3)ncc2c1 | 14.8 µM (active) | 13.2 µM (active)
49 | O=c1[nH]c(-c2ccc(C(F)(F)F)cc2)nc2c1CSCC2 | inactive | inactive
50 | Cn1cc(-c2ccc3nnc(C(F)(F)c4ccc5ncccc5c4)n3n2)cn1 | inactive | inactive
51 | NC(=O)c1ccc(-c2nc(-c3ccc4c(c3)OCCO4)c(-c3ccccn3)[nH]2)cc1 | 20.9 µM (active) | inactive
52 | CN(C)CCCN=c1c2ccccc2n(C)c2[nH]c(=O)n(C)c(=O)c12 | 7.43 µM (active) | 7.43 µM (active)

From PubChem BioAssay (NCATS)
